SARS PLpro yeast – SARS-CoV PLP inhibition in yeast. actives 0.19% (n = 330,000). S. cerevisiae expressing SARS-CoV PLpro, growth rescue. Potency, µM (highest dose often 32.9 µM), without a hit: at the top dose activity, positive = growth rescue, actives largely listed as activators; calls by dose curve; note: 0% is about no effect; nearly all actives have a fitted effect of over 55% in size
HCV inh – HCV inhibition; actives 3.4% (n = 340,000); Potency, µM (top dose mostly 41.8 µM), for inactives: at the top dose activity change, negative = inhibition, actives largely listed as inhibitors; Huh7.5.1 HCVcc-Cre infection, luciferase reporter, 44 h; AID 651820; note: % is set by controls: 0 for no effect and ±100 for the full control effect
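Compounds are dispensed onto cells plated 4 h earlier at 1,000 per well, with HCVcc-Cre virus (about 0.5 moi) added next. Following 44 h of culture, luminescent signal is measured for 15 sec after 15 min with substrate at room temperature.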
Pf growth 96h – P. falciparum growth inhibition at 96 hour, primary screen for plastid delayed-death inhibitors; P. falciparum luciferase reporter growth, 96 h; Potency, µM (titrated, usually from 28.7 µM), inactives show at the top dose activity change, negative = inhibition, usual class: inhibitors; AID 504834; actives 6.9% (n = 320,000); note: % is set by controls: 0 for no effect and ±100 for the full control effect
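Cell-based qHTS: luciferase-tagged P. falciparum in erythrocytes (2% hematocrit, 0.05% parasitemia final) incubated with compounds for 96 hours, 37 C, 5% CO2; luciferase detection reagent then added and luminescence measured.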
AMA1-RON2 inh – inhibitors of Plasmodium falciparum AMA1-RON2 interaction. AID 720542. actives 0.2% (n = 360,000). AlphaScreen AMA1-biotinylated RON2 peptide binding. Potency, µM (titrated, usually from 58.2 µM), inactives show top-dose activity change, negative = inhibition, actives largely listed as inhibitors;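 note: 0% = vehicle wells and -100% = peptide control; nearly all actives have a fitted effect of over 45% in size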
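AMA1 (3D7) with his tag at 25 nM final met compounds first, then biotinylated RON2 peptide at 25 nM; detection used donor plus acceptor beads, 10 µg/mL apiece, read by AlphaScreen after 30 min at room temperature.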
NS1 function inh – influenza NS1 inhibition. actives 0.4% (n = 270,000). AID 2326. Potency, µM (titrated, usually from 46.1 µM), for inactives: top-dose activity, positive = more growth; calls by dose curve; note: actives are rising curves; nearly all actives have a fitted effect of over 50% in size
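Read-out: OD600 growth recovery of NS1-expressing budding yeast. Cells grown overnight at 30C in -URA glucose medium, washed, resuspended and diluted 1:100 in 2% galactose assay medium, pH 6.0. Same strain lacking NS1 served as positive control.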
Pf growth 48h – P. falciparum growth inhibition at 48 hours (one generation); P. falciparum luciferase growth in erythrocytes, 48 h; Potency, µM (doses to about 28.7 µM), for the others: top-dose activity change, negative = inhibition, actives largely listed as inhibitors; actives 5.9% (n = 310,000); AID 504832; note: % is set by controls: 0 for no effect and ±100 for the full control effect
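Firefly luciferase activity from engineered P. falciparum reports growth; inhibitors lower the luminescent signal. Cultures contained 2% hematocrit erythrocytes at 0.1% final parasitemia.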
Numbers without * were called inactive; ? = inconclusive; / = no result given; ! = a repeat was not active; [ ] = dose if it differs, or a comment. Hits are enriched below; roughly 12% of the tested compounds scored in any of these assays. Unless noted, calls come from the whole dose curve; as a rule, active = well fitted curve in the direction sought with a large enough effect; inconclusive = small, poorly fitted or top-dose-only effect, or another doubt; inactive = no such curve, though single readings can be large; an effect the other way counts as inactive or inconclusive. Potency is the fitted concentration of half-maximal effect.

SMILES	SARS PLpro yeast	HCV inh	Pf growth 96h	AMA1-RON2 inh	NS1 function inh	Pf growth 48h
CCCN(c1ccccc1C(=O)O)S(=O)(=O)c1ccc2c(c1)n(C)c(=O)n2C	-1%	11%	0.83µM*	0%	3%	-17%
COC(=O)CCN1CCC2CC1c1cc(Cl)ccc12 (stereo not drawn)	/	-1%	/	-13%	/	/
O=C(CSc1nnc(-c2ccccn2)n1Cc1ccco1)Nc1ccc2c(c1)OCO2	-2%	4%	32%	2%	-6%	8%
CCCCSc1nc(NCc2ccco2)c2c3c(sc2n1)COC(C)(C)C3	-10%	-30%	?	-8%	14%	10µM*
O=Cc1ccc(OCc2nnsc2Cl)cc1	1%	-1%	-7%	-8%	/	?
COc1ccc(/C=N\NC(=O)O)cc1	/	/	/	/	-4%	/
O=C(N=C1SC2CS(=O)(=O)CC2N1c1ccc(Cl)cc1Cl)C1CC1 (stereo not drawn)	6%	16%	13%	0%	10%	11%
O=c1c(/C=N/N2CCOCC2)c(C(F)(F)F)[nH]n1-c1ccccc1	5%	-28%	40%	5%	/	?
CCCCCCN(C(=O)CCCN1C(=O)NC(c2ccc(-c3ccccc3)cc2)C(C(=O)OCc2ccccc2)=C1C)C(C)C(=O)NCCCC (stereo not drawn)	16%	?	/	9%	/	/
COc1ccc(CCC(C)NCc2cccc(Br)c2)cc1 (stereo not drawn)	2%	6%	8.3µM*	-1%	0%	-7%
CCc1ccc2[nH]c3nc(C)cc(C)c3c(=O)c2c1	-16%	1%	0%	18%	-15%	3.3µM*
CC(C)c1nc2cc(C(=O)N3CCN(c4cnccn4)CC3)ccc2o1	-8%	-8%	12µM*	-5%	4%	6%
CCc1cccc2c(C(=O)CSc3nnc(-c4ccncc4)n3C)c[nH]c12	-1%	-9%	10µM*	-12%	?	?
COc1ccc(NC(=O)c2ccc(Cl)c(S(=O)(=O)N3CC(C)OC(C)C3)c2)cn1 (stereo not drawn)	1%	3.2µM*	10µM*	0%	/	8.3µM*
Cc1cc(C)n(-c2nc3ccccc3nc2N2CCN(S(=O)(=O)c3ccc4ccccc4c3)CC2)n1	-3%	-26%	5.2µM*	4%	-1%	/
Cn1ccnc1SCC(=O)c1cccc(Br)c1	3%	17%	-5%	2%	6%	/
O=C(CSc1nc(Cc2ccccc2)nc2ccccc12)c1ccc2c(c1)OCCO2	2%	?	?	22%	8%	9.3µM*
CN1CCC(N(C)C(=O)/C(C#N)=C\c2ccc(OC(F)F)cc2)CC1	/	5%	/	0%	/	/
CC(NC(=O)COC(=O)C1CCN(c2ccc(C(F)(F)F)cn2)CC1)c1ccc(F)cc1 (stereo not drawn)	3%	16%	-2%	8%	/	4%
CCN(CC(=O)NCc1ccc(Cl)cc1)C(=O)COc1ccc(Cl)cc1Br	-24%	?	36%	-2%	/	-14%
Cc1nn(-c2ccccc2)c2ncc(C(=O)c3cc(Cl)ccc3O)cc12	-26%	?	2.6µM*	-15%[11.6 µM]	12%	1.9µM*
CCN1CCc2c(sc(NC(=O)c3ccc(S(=O)(=O)N(C)CC4CCCO4)cc3)c2C(N)=O)C1 (stereo not drawn)	5%	-28%	10µM*	-6%	-6%	?
CCC(C)Sc1nc2c(c(=O)[nH]c(=O)n2C)n1CCc1ccccc1 (stereo not drawn)	-7%	-10%	57%	-3%	-6%	?
c1ccc(C[n+]2csc3ccccc32)cc1	-30%	-11%	32%	?	-5%	34%
COc1ccccc1-c1cc(C(F)(F)F)nc(S(=O)(=O)CCCC(=O)NCc2ccc(F)cc2)n1	-6%	?	2.9µM*	6%	/	?
SMILES	SARS PLpro yeast	HCV inh	Pf growth 96h	AMA1-RON2 inh	NS1 function inh	Pf growth 48h
CC1CCN(Cc2c(C(=O)O)nnn2-c2nonc2N)CC1	-1%	20%	1.5µM*	10%	2%	19%
COC(=O)C1=CN(CCOC23CC4CC(CC(C4)C2)C3)C=C(C(=O)OC)C1c1ccsc1	-6%	32µM*	?	58%	/	?
CC(=O)Nc1ccc(NC(=O)COC(=O)c2c3c(nc4ccccc24)CCN(Cc2ccccc2)C3)cc1	1%	13µM*	5.9µM*	-1%	10%	10µM*
Cn1nc(C(F)(F)F)c(CO)c1Sc1ccc(F)cc1	0%	-6%	48%	-17%	-2%	5%
O=C(COC(=O)c1c(Cl)cccc1Cl)Nc1cc(Cl)ccc1Oc1ccccc1	-1%	-9%	?	8%	11%	13µM*
CCOc1ccc(Nc2nc(N3CCCC3)nc(N3CCN(c4ccc(OC)cc4)CC3)n2)cc1	-3%	2%	3%	-5%	/	?
COc1ccc2nc(NC(=O)C3CCCN(S(=O)(=O)c4cccs4)C3)sc2c1 (stereo not drawn)	-6%	13µM*	?	-16%	1%	9.3µM*
COc1ccc(CNC(=S)NC(C)CCc2ccccc2)cc1 (stereo not drawn)	-2%	-20%	-28%	-13%	/	?
CCN(C[C@H]1N[C@@](CC)(C(=O)OC)[C@H]2C(=O)N(Cc3ccccc3)C(=O)[C@@H]12)C(=O)Nc1ccc(Cl)cc1	2%	-14%[8.37 µM]	/	-7%	/	/
CN1CCOC(=O)/C1=N/Nc1cc(Cl)ccc1Cl	-3%	-14%	35%	?	/	57%
CCN1CCN(C(=O)c2ccc(COc3cccc(Cl)c3)o2)CC1	-3%	?	-10%	-3%	0%	25%
Cc1ccc(S(=O)(=O)c2cc3cc(Br)ccc3oc2=O)cc1	13%	42%	1.7µM*	-14%	10%	35%
CCOC(=O)c1ccc(N2CCN(c3ccccc3F)CC2)c(NC(=O)Nc2cccc(OC)c2)c1	0%	?	?	-6%	?	5.2µM*
COc1cc(OC)cc(C(=O)N/N=C(\C)CC(=O)Nc2ccccn2)c1	-3%	-1%	?	74%	-7%	-26%
CC(=O)c1cccc(NCC(=O)Nc2cc(S(=O)(=O)N3CCCCC3)ccc2C)c1	-1%	11µM*	10µM*	-13%	9%	?
COc1ccc(NC(=O)Cn2c(=O)n(CC3CCCO3)c(=O)c3ccccc32)c(OC)c1 (stereo not drawn)	2%	-4%	?	15%	/	?
COc1cc(F)cc(-c2ccc3c(c2)c(-c2cccs2)c(-c2cc(OC)cc(OC)c2)n3C)c1	1%	?	?	-5%	/	9.3µM*
CCOc1cc(-c2cc(-c3ccc(N)cc3)nc(N)c2C#N)ccc1O	-9%	?	86%	35%	-32%	12µM*
